The viability is a read-out of living cells in per cent, often relative to untreated cells.

This note sets out measurements from PubChem BioAssay AID435019 (Southern Research Specialized Biocontainment Screening …, 2010).

Screen size: about 2,300 compounds; about 1,200 (52%) were called active. So high a share suggests a set chosen from earlier hits. The list shows a part of the results. Entries with a potency or affinity are not part of this list. Unmarked numbers belong to inactive results. No rule for the calls is given here.

The nature of the assay: mammalian cell cytotoxicity, dose response, cytotoxicity control for M. tuberculosis inhibitor project (AID 435019).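 Also: 0% = background wells and 100% = vehicle-treated cells; lower values mean fewer viable cells so more cytotoxicity.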 To be noted: cytotoxicity counter-screen; series mostly up to 40 µM; viability: at the top concentration. For orientation: A counterscreen serves to expose hits that act by an unwanted route or on another target.
As for `C=CCN(CC(=O)c1sc(C(=O)OCC)nc1C)c1cccc(Br)c1`, the “viability” value was 91.5%.
The result for `CCCCOC(=O)c1ccc(O)cc1` reads 95%; that for `[O-][n+]1c2ccccc2c2n1CCN1CCOC21c1ccc(Cl)cc1` (configuration not stated), 85.2%.
For `Cc1nonc1NC(=O)CSc1ccc(-c2ccccc2)nn1`, the “viability” value is 90.2%.
`O=C(OCC(=O)c1cccs1)C1=COCCO1`: the “viability” value is 98.4%.
Next, `CCCCn1nc(C(=O)Nc2ccccc2N2CCCC2)c2ccccc2c1=O`: 82.5%; `COC(=O)COc1ccc(-c2nn(C)c(=O)c3ccccc23)cc1`: 93.7%.
The result for `COc1cc(CNC(=O)CCCCCCC(C)C)ccc1O` reads 93%; that for `COC(=O)Cn1nc(-c2ccccc2)c2cc(Cl)ccc21`, 88%.
The result for `CC1=CC(=O)NP(=O)(Oc2ccc3ccccc3c2)N1` (configuration not stated) reads 93.5%; that for `CC(=O)Oc1ccc2occ(C(=O)c3cccs3)c2c1`, 102%.
For `Nc1nc2ccccc2n1/N=C/c1ccc(Br)cc1`, the “viability” value is 95.2%.
The result for `CC(C)(C)Nc1nc(NC(C)(C)C)nc(-n2ccnc2)n1` reads 90.2%; that for `CCOC(=O)CNC(=O)CNC(=O)c1nn(-c2ccc(OC)c(Cl)c2)c(=O)c2ccccc12`, 99%.
Next, `CCOC(=O)c1ccc(-n2c(CCC(=O)O)ccc2-c2cccs2)cc1`: 96.7%.
Next, `CC(C)OC(=O)c1ccc(N)cc1`: 102%.
With `CCc1ccc(NC2=NCC(c3ccccc3)S2)cc1` (configuration not stated), the “viability” value was 87.4%.
For `CC(C)OC(=O)c1ccc(NC(=S)NC(=O)c2cncc(Br)c2)cc1`, the “viability” value was 94.2%.
The result for `Cc1[nH]nc(SCC(=O)NCc2ccccc2)c1[N+](=O)[O-]` reads 90.9%.
Consider `COc1ccc(-c2ccc(-c3noc(C(C)C)n3)c(OC)n2)cc1`, for which the “viability” value was 81.4%.
Next, `Cc1ccc(Cl)cc1NC(=O)CN1CCN(S(=O)(=O)N2CCOCC2)CC1`: 90.4%; `Cc1ccc(C(=O)C2CCN(CC(=O)Nc3nc(C)cs3)CC2)cc1`: 83.6%; `CCCCNC(=S)N/N=C/c1cccc(OCC)c1O`: 95.4%.
As to `CCOC(=O)CN[C@H]1CCC2C3CC=C4C[C@@H](O)CC[C@]4(C)C3CC[C@@]21C` (some centres not stated), the “viability” value was 95.8%.
Take `Cc1ccc(C(=O)ONc2ccc(N=O)cc2)cc1`: the “viability” value was 89.5%.
Take `COc1ccc(NC(NC(=O)c2ccc(OC)cc2)C(Cl)(Cl)Cl)cc1` (configuration not stated): the “viability” value is 85.7%.
Next, `CCOC(=O)c1nn(-c2ccc(C)cc2)c2nc(Nc3ccccc3)cc(=O)n12`: 94.8%.
With `Cn1nc([N+](=O)[O-])nc1Sc1ccc(C(C)(C)C)cc1`, the “viability” value was 84.8%.
On to `Cn1cnc(Sc2ncnc3nc[nH]c23)c1[N+](=O)[O-]`, for which the “viability” value is 82.1%.
The result for `Cc1cc(C)n(-c2cc(C(C)(C)C)nc3c(-c4ccccc4)cnn23)n1` reads 85%; that for `Cc1cc(-c2nnc3n2CCCCC3)c(C)n1-c1ccccc1`, 90.5%.
Next, `C/C(=N\N(Cc1ccccc1)c1ccccc1)c1ccncc1`: 88.6%; `CCOC(=O)CSc1nnc(-c2ccc(S(=O)(=O)NCc3cccs3)cc2)o1`: 100%.
`Cn1c(=S)c2[nH]c(SCCN3CCCC3)nc2n(C)c1=O`: the “viability” value was 93%.
In the case of `CCOC(=O)CNc1ccc(C(=O)OCC)cc1[N+](=O)[O-]`, the “viability” value is 102%.
Next, `CCCc1cc(C(N)=S)ccn1`: 94.8%; `CCCn1c(=N)n(CC(=O)c2ccc(OCC(=O)OC)cc2)c2ccccc21`: 97.9%; `Cc1ccc(S(=O)(=O)N2CCC(C(=O)OCc3ccccc3)CC2)cc1C`: 96.3%.
Take `NC(=O)c1cccn1-c1ncc(C(F)(F)F)cc1Cl`: the “viability” value was 106%.
`CCOC(=O)C1=NOC(CNc2ncc(C(F)(F)F)cc2Cl)C1` (configuration not stated): the “viability” value is 97.5%.
Take `CCOC(=O)c1ccc(N=C2SC(C(=O)Nc3ccc(C(=O)O)cc3)CC(=O)N2Cc2cccs2)cc1` (configuration not stated): the “viability” value was 90.3%.
With `Cc1cc(C2=NNC(=NC3CCCCC3)SC2)c(C)n1-c1c(C)n(C)n(-c2ccccc2)c1=O`, the “viability” value is 98.9%.
Next, `S=C(NCCN1CCOCC1)N/N=C/c1cccs1`: 89.9%; `Cc1ccc(C)c2nc(N3CCCC3)c(C#N)cc12`: 91.6%.
Regarding `Cc1nc(SCC(=O)NC2CCCCC2)[nH]c(=O)c1C`, the “viability” value is 95.2%.
Next, `CC1CCCC(C)N1C(=O)COC(=O)c1cc(-c2cccs2)nn1-c1ccccc1` (configuration not stated): 101%.
As to `CCOC(=O)COc1ccc(C2CC(C)=NN2c2ccccc2)cc1` (configuration not stated), the “viability” value was 96.7%.
Next, `O=C(CCN1C(=O)C2C3C=CC(C3)C2C1=O)Oc1ccc2ccccc2c1` (configuration not stated): 94.8%; `O=C(COC(=O)C1CCN(c2ccc(C(F)(F)F)cn2)CC1)Nc1ccc(F)cc1[N+](=O)[O-]`: 95.2%.
As for `O=C(Cc1ccc(Nc2nc3ccc(Br)cc3[nH]2)cc1)NCCc1cccs1`, the “viability” value was 86.8%.
On to `Brc1cccc2sc(N3CCN(c4ccccc4)CC3)nc12`, for which the “viability” value was 85.2%.
Next, `Cc1[nH]n(S(=O)(=O)Cc2ccccc2)c(=O)c1N=Nc1ccccc1Cl`: 105%; `CN1CCN(c2c(F)cc3c(=O)c(C(=O)O)cn4c3c2OCN4C)CC1`: 98.7%.
For the compound `C=C(C)C1CC=C(CN2CCN(Cc3ccccc3)CC2)CC1` (configuration not stated), the “viability” value is 93.8%.
The result for `Cc1cccc(C2=N/C(=C\c3cccs3)C(=O)O2)c1` reads 104%.
The result for `Cn1c(=O)c2[nH]c(-c3ccc(S(=O)(=O)O)cc3)nc2n(C)c1=O` reads 94.3%.
Next, `C=CCOC(=O)COc1ccc2c(C)c(CC)c(=O)oc2c1`: 99.1%; `C/C(CCc1ccc2c(c1)OCO2)=N\NC(=S)NC(C)C`: 81.8%.
As for `Cc1ccc(/C=N/NC(=S)NC(C)C)o1`, the “viability” value is 97.9%.
`CCCCCCC[N+](CC)(CC)CCCCc1ccc(Cl)cc1`: the “viability” value is 89.3%.
Next, `COc1cc(/C=N/N2CCOCC2)ccc1OCc1ccc(Cl)cc1`: 85.8%; `COc1ccccc1/C=C/C(=O)Nc1ccc(S(=O)(=O)Nc2cc(C)on2)cc1`: 91.3%.
Next, `COc1ccc(N=Cc2c(OC)ccc3ccccc23)cc1`: 90%; `Cc1cn(-c2ccc(Br)cc2)[nH]c1=O`: 96.3%; `CN(C(=O)COC(=O)c1ccc([N+](=O)[O-])cc1Cl)C1CCCCC1`: 101%.
As to `COc1ccccc1N(O)C1CC(=O)N(c2ccc(Br)cc2)C1=O` (configuration not stated), the “viability” value is 94.8%.
`O=C(OCC(=O)c1c[nH]c2ccccc12)c1cc(Br)ccc1O`: the “viability” value was 94.9%.
`COc1cccc(COC(=O)c2ccc3c(=O)n4c(nc3c2)CCC4)c1OC`: the “viability” value was 83%.
Next, `C=CCn1c(N)cc(=O)nc1SC(CC)C(=O)Nc1ccc(C(C)=O)cc1` (configuration not stated): 102%; `NC(=O)c1ccc(N=Cc2ccc([N+](=O)[O-])s2)cc1`: 80.4%; `CCN(CC)C(=S)SSC(=S)N(CC)CC`: 85.7%.
The result for `C/C(=C\C(=O)c1ccccc1)Nc1ccc(Cl)c(Br)c1` reads 99.4%.
As to `O=C(CSCC(=O)Nc1ccc2ccccc2c1)NCc1ccccc1`, the “viability” value is 105%.
With `COC(=O)C(C)Oc1cc(C)ccc1COc1ccc(-n2nc(C)n(C(F)F)c2=O)cc1` (configuration not stated), the “viability” value was 87.3%.
On to `Cc1[nH]n(-c2ccccc2)c(=S)c1C=NCCCN=Cc1c(C)[nH]n(-c2ccccc2)c1=S`, for which the “viability” value was 96.7%.
Next, `CC1=NN(c2ccccc2)C(=O)/C1=C\c1c(C)[nH]n(-c2ccccc2)c1=O`: 83.9%; `O=C(NC1CCN(C(=O)N2c3ccccc3Sc3ccccc32)CC1)c1ccccc1F`: 86.3%.
For the compound `Oc1ccc(/C=N/NC(=S)N2CCOCC2)cc1`, the “viability” value is 84.3%.
For `CC1CCN(c2nc(Cl)nc(Nc3ccc([N+](=O)[O-])cc3)n2)CC1`, the “viability” value is 88.8%.
Next, `O=c1c2cc(Br)cc(Br)c2oc2nc3n(c(=O)c12)CCCS3`: 100%.
`Cc1ccc(C2=NNC3(CCOC(C)(C)C3)S2)cc1` (configuration not stated): the “viability” value is 106%.
The result for `Cc1cccc2c1N(CCCOc1ccc(C(C)(C)C)cc1)C(=O)C2=O` reads 84%.
Next, `CCOc1ccc(N/C(C)=C/C(=O)c2ccc3c(c2)OCCO3)cc1`: 97.4%; `Cc1ccc(NN=C2c3ccccc3-c3ccccc32)cc1`: 92%; `CC1(c2nnc(-c3ccncc3)o2)CC(c2ccccc2)=NO1` (configuration not stated): 92.3%.
The result for `Cc1ccnc(NC(=O)COc2ccc3c(c2)CCC3)c1` reads 97.4%; that for `O=C1C(Cl)=C(N2CCOCC2)C(=O)N1c1cccc(Cl)c1`, 91.6%; that for `O=C(CN1CCN(c2ccc(F)cc2)CC1)N1CCC(Cc2ccccc2)CC1`, 85.5%.
For the compound `COc1ccc(/C=N/OCC(=O)OCC(=O)N(C)c2ccccc2)cc1`, the “viability” value was 91.8%.
Take `O=C1C2C(c3ccccc3)(C(=O)N1c1ccc(Cl)cc1)C2(c1ccccc1)c1ccccc1` (configuration not stated): the “viability” value is 90.5%.
On to `CC1(c2ccc(OC(F)F)cc2)NC(=O)N(CC(=O)c2ccc3c(c2)OCO3)C1=O` (configuration not stated), for which the “viability” value is 93.4%.
Regarding `COc1ccc(NC2(c3ccc(Cl)cc3)C(=O)c3ccccc3C2=O)cc1`, the “viability” value was 94.8%.
Next, `COC(=O)CCn1c(C)cc(C(=O)COc2ccccc2C(N)=O)c1C`: 81.6%; `c1ccc(-c2ccccc2OCCCCn2ccnc2)cc1`: 80.4%; `CCCn1nnnc1NC(=O)c1ccc(C)cc1Cl`: 90.1%.
Next, `CCCc1cc2c(cc1NC(=O)c1ccccc1Cl)OCO2`: 91.1%; `Nc1nc(-c2cccc(F)c2)cs1`: 87.4%.
`NC1=NC[C@H](Cc2ccc(O)cc2)N1CCc1cccc2ccccc12`: the “viability” value was 85%.
For the compound `N#CC1=C(N)NC(SCC(=O)c2ccccc2)=C(C#N)C12CCCC2`, the “viability” value is 82.1%.
Next, `CCOC(=O)CSC1=C(C#N)C(c2ccc(C)cc2)C2=C(CCCC2=O)N1` (configuration not stated): 95.6%; `CCOC(=O)CSc1nnc(NC(=O)c2ccc3c(c2)OCO3)s1`: 93.7%.
`C=C(C)C1CCC(C)=C1COC(=O)Nc1ccccc1` (configuration not stated): the “viability” value is 81.2%.
The result for `CC(C)C(=O)Nc1cccc(-c2nc3ccccc3c(=O)o2)c1` reads 101%.
Take `Cc1ccc(C(=O)OCc2nnc(-c3ccccc3)o2)s1`: the “viability” value was 94.3%.
Next, `CCOC(=O)c1ccc(N2CC(O)=C(c3nc4ccccc4c(=O)[nH]3)C2=N)cc1`: 94.1%; `O=C(CSc1nn(-c2ccc(F)cc2)c(=S)s1)NCC1CCCO1` (configuration not stated): 92.4%.
`Cc1nn(-c2ccccc2)c(Cl)c1/C=N/NC(=O)c1ccc(CNc2ccccc2)o1`: the “viability” value is 96.3%.
Regarding `Cc1ccc(C(=O)CCC(=O)OCC(=O)Nc2c(C)nn(-c3ccccc3)c2C)cc1`, the “viability” value is 101%.
The result for `CCOC(=O)C(/C=C(\C#N)C(=O)OCC)=C(/N)N1CCN(c2ccc(Cl)cc2)CC1` reads 90.8%.
The result for `CCN1CCN(c2oc(COc3ccc(-c4ccccc4)cc3)nc2C#N)CC1` reads 81.5%; that for `Clc1ccc(-c2cc3ccccc3nc2N2CCCC2)cc1`, 85.9%; that for `O=C1C2C(C(=O)N1/N=C/c1ccc([N+](=O)[O-])o1)C1C=CC2C12CC2` (configuration not stated), 99%.
